Inconclusive results are not listed. Activity calls are given as the source filed them. How the source made its calls, unless noted: active means hit-call score of the fitted dose curve at least 0.9, where 1 is the maximum; inconclusive means response in the unintended direction; inactive means score below 0.9.
Assays:
[1] = target: Cytochrome P450 3A4 (Homo sapiens) (UniProt P08684); experiment: NVS_ADME_hCYP3A4: NovaScreen (NVS) CYP450-related Enzyme Activity (ADME) Assay for human CYP3A4 (AID 2283110)
Cytochrome P450 3A4 (Homo sapiens), sequence (P08684 whole entry, looked up): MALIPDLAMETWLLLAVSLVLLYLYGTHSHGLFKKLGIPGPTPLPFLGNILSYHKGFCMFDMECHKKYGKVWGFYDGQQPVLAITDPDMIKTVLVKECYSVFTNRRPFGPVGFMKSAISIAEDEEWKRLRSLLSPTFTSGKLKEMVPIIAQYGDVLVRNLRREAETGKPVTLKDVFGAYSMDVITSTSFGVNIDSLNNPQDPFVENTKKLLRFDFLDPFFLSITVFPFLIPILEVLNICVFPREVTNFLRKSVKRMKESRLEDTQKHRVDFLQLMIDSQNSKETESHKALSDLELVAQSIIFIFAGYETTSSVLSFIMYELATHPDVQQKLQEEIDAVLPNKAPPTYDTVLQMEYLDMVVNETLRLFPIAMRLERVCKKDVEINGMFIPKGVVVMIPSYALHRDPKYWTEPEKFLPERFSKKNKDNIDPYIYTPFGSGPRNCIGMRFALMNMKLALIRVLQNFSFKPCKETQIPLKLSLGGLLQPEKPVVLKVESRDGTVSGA
In short: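 Compounds screened in duplicate at 10 uM, with follow-up concentration-response for actives, against insect-cell-expressed recombinant enzyme. Activity read by fluorescence 0.33 h after dosing; loss of signal versus acetonitrile control indicates inhibition.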

[2] = target: rat CYP2A1, Cyp2a1 (gene 24894) (UniProt P11711); experiment: NVS_ADME_rCYP2A1: NovaScreen (NVS) CYP450-related Enzyme Activity (ADME) Assay for rat CYP2A1 (AID 2283114; active means hit-call score of the fitted dose curve at least 0.9, where 1 is the maximum; inactive means score below 0.9)
In short: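 Cell-free fluorescence enzyme-activity read on recombinant rat CYP2A1, taken 0.75 h post-dosing. Compounds were screened in duplicate at 10 uM, then hits tested in concentration series (max 20 uM); inhibition scored relative to acetonitrile baseline.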

[3] = target: rat CYP2A2, Cyp2a2 (gene 24895) (UniProt P15149); experiment: NVS_ADME_rCYP2A2: NovaScreen (NVS) CYP450-related Enzyme Activity (ADME) Assay for rat CYP2A2 (AID 2283116)
rat CYP2A2, Cyp2a2 (gene 24895), sequence (P15149 whole entry, looked up): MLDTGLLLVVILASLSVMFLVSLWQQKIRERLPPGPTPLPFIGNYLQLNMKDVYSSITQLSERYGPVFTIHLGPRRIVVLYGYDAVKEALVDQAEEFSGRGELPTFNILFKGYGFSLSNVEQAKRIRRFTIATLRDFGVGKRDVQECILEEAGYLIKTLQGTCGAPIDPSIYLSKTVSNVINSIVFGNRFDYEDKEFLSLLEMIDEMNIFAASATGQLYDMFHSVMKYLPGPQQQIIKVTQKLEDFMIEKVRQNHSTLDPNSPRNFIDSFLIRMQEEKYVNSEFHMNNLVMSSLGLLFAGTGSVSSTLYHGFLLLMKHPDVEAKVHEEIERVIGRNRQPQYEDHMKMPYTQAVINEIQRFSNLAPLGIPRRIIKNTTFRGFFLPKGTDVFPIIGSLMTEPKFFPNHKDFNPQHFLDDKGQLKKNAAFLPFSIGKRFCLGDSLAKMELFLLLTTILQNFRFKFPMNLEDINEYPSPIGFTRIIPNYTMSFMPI
In short: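 Compounds first tested in duplicate at 10 uM, then in singleton concentration series up to 20 uM when over threshold. Activity of the recombinant enzyme read by fluorescence at 0.2 h, normalised to acetonitrile vehicle.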

[4] = target: human Esterase Plasma (ES), BCHE (gene 590) (UniProt P06276); experiment: NVS_ENZ_hES: NovaScreen (NVS) Enzymatic Assay for human Esterase Plasma (ES) (AID 2283157)
human Esterase Plasma (ES), BCHE (gene 590), sequence (P06276 whole entry, looked up): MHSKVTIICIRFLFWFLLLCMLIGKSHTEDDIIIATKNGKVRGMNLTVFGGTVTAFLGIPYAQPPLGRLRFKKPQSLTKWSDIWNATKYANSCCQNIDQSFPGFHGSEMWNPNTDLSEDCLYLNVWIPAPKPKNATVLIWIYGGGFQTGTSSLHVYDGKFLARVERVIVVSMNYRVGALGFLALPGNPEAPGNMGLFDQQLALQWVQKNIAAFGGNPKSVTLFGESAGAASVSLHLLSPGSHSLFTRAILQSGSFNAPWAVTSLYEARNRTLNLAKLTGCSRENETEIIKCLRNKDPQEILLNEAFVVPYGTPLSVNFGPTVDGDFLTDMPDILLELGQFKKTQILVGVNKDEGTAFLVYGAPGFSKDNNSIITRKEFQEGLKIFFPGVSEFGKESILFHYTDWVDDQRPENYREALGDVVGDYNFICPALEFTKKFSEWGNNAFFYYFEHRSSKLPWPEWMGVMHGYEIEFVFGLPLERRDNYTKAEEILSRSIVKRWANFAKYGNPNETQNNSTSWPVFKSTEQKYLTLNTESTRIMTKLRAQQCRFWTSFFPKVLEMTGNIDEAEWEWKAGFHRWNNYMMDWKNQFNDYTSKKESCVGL
In short: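 Primary single-concentration screen at 25 uM in duplicate, then concentration-response to a 50 uM top dose. Human plasma esterase activity detected colorimetrically after 0.25 h incubation, with DMSO as baseline.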

[5] = target: human Sirtuin 3 (SIRT3), SIRT3 (gene 23410) (UniProt Q9NTG7); experiment: NVS_ENZ_hSIRT3: NovaScreen (NVS) Enzymatic Assay for human Sirtuin 3 (SIRT3) (AID 2283222)
In short: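 Cell-free enzyme assay with recombinant protein and fluorescent substrate, product separated by electrophoretic mobility shift; read 1 hour after dosing. Screened in duplicate at 25 uM, then singleton concentration-response up to 50 uM; loss of signal versus DMSO.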

[6] = target: guinea pig Leukotriene D4 Receptor (LTD4), CYSLTR1 (gene 100135514) (UniProt Q2NNR5); experiment: NVS_GPCR_gLTD4: NovaScreen (NVS) G Protein-Coupled Receptor Assay for guinea pig Leukotriene D4 Receptor (LTD4) (AID 2283248)
guinea pig Leukotriene D4 Receptor (LTD4), CYSLTR1 (gene 100135514), sequence (Q2NNR5 whole entry, looked up): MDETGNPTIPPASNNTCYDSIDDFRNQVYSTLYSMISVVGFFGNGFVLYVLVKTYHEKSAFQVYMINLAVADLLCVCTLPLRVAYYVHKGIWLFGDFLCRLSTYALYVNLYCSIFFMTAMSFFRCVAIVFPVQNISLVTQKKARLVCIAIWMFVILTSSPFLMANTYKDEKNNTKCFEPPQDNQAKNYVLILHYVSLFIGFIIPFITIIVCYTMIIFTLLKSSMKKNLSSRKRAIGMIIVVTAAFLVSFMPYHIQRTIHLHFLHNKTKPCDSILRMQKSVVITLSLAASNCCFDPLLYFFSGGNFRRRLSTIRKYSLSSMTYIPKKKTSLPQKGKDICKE
In short: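 Guinea pig lung membrane preparation; bound radioligand measured by filter scintillation after 1 h, loss of signal versus DMSO marking displacement. Compounds tested at 25 uM in duplicate, hits retested to max 50 uM.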

[7] = target: human Ephrin type-A Receptor 1 (EphA1), EPHA1 (gene 2041) (UniProt P21709); experiment: NVS_ENZ_hEphA1: NovaScreen (NVS) Enzymatic Assay for human Ephrin type-A Receptor 1 (EphA1) (AID 2283158);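 further: activity is signal loss versus DMSO meaning EphA1 kinase inhibition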
human Ephrin type-A Receptor 1 (EphA1), EPHA1 (gene 2041), sequence (P21709 whole entry, looked up): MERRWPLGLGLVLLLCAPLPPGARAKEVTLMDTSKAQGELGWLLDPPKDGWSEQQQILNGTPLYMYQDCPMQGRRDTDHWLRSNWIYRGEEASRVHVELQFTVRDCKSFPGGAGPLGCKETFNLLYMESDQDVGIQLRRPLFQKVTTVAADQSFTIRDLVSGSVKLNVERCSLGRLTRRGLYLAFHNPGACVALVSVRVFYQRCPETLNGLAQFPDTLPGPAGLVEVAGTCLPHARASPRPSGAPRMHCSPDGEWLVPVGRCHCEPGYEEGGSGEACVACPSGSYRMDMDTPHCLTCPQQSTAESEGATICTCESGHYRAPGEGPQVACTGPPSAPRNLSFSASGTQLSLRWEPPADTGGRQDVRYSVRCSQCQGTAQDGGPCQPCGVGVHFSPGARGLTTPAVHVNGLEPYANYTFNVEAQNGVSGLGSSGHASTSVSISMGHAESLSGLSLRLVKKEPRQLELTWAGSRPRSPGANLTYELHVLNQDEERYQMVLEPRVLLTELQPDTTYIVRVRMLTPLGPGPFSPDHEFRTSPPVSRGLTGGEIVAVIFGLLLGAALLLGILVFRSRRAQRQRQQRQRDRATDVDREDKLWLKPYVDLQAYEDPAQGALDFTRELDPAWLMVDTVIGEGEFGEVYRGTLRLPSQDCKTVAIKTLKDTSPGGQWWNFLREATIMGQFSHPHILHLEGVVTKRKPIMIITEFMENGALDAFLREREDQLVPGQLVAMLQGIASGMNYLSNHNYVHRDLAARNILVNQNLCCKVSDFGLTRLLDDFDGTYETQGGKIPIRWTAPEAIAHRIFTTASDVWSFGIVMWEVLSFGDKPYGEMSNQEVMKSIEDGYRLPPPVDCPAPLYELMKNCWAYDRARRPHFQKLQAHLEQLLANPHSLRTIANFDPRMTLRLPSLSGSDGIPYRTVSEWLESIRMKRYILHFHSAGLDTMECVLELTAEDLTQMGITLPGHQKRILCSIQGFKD
In short: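 Cell-free enzymatic assay with recombinant EphA1 and fluorescent substrate; product separated by electrophoretic mobility shift, fluorescence intensity read 1 hour after dosing. Loss of signal versus DMSO baseline; primary duplicate screen at 25 uM, actives followed to 50 uM top concentration.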

[8] = target: Mitogen-activated protein kinase 3 (Homo sapiens) (UniProt P27361); experiment: NVS_ENZ_hMAPK3: NovaScreen (NVS) Enzymatic Assay for human Mitogen-Activated Protein Kinase 3 (MAPK 3) (AID 2283177)
Mitogen-activated protein kinase 3 (Homo sapiens), sequence (P27361 whole entry, looked up): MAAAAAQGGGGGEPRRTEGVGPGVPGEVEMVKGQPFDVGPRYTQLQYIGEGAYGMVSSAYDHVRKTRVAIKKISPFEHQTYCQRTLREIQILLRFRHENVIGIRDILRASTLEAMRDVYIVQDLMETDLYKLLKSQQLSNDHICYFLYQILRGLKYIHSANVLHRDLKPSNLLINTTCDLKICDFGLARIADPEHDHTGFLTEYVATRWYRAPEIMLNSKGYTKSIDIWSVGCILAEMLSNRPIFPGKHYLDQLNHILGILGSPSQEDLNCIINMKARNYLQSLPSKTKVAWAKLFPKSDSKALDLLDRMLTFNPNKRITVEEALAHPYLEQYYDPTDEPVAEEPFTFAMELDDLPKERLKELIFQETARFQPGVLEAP
In short: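 Chemicals were first tested in duplicate at 25 uM, with hits re-run as concentration series (max 50 uM). Recombinant enzyme activity, measured 1 h post-dose in a cell-free format, was read by fluorescence/mobility shift relative to DMSO.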

[9] = target: human Vascular Endothelial Growth Factor Receptor 3 (VEGFR3), FLT4 (gene 2324) (UniProt P35916); experiment: NVS_ENZ_hVEGFR3: NovaScreen (NVS) Enzymatic Assay for human Vascular Endothelial Growth Factor Receptor 3 (VEGFR3) (AID 2283229)
human Vascular Endothelial Growth Factor Receptor 3 (VEGFR3), FLT4 (gene 2324), sequence (P35916 whole entry, looked up): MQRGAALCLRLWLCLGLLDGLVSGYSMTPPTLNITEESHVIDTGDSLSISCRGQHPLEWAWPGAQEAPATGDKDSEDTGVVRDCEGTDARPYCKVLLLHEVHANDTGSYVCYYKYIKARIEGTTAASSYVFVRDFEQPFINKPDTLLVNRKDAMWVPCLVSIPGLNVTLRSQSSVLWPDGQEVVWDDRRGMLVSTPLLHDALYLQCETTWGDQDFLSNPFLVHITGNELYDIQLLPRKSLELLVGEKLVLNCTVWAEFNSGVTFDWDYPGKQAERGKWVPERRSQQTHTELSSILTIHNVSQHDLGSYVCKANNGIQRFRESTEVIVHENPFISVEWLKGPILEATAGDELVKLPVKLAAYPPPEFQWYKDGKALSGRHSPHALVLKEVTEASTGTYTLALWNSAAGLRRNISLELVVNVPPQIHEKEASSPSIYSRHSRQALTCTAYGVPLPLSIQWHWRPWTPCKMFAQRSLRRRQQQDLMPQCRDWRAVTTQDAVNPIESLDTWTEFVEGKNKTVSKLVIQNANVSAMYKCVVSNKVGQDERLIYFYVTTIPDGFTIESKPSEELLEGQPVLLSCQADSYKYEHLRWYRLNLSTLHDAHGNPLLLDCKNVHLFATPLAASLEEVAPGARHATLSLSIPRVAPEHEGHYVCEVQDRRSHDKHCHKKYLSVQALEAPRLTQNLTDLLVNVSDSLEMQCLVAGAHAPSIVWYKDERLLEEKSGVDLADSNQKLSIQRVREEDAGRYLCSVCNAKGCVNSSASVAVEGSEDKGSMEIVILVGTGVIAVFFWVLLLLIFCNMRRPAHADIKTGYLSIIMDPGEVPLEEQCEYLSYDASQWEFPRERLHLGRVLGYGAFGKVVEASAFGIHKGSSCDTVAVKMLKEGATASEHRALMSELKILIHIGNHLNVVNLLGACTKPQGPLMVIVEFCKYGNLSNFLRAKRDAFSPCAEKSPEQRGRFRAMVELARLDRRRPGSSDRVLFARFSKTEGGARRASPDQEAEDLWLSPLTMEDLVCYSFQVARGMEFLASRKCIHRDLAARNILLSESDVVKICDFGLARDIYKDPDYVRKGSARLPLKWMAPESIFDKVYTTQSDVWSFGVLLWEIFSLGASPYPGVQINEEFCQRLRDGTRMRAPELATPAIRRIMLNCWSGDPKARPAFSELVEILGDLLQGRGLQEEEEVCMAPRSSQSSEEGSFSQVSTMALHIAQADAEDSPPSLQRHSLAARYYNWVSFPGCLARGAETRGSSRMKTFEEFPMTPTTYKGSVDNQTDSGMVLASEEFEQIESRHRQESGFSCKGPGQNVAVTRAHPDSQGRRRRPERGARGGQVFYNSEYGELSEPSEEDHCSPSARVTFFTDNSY
In short: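 Chemicals first run in duplicate at 25 uM, with actives re-tested in concentration series to a top of 50 uM. Recombinant VEGFR3 activity measured after 1 h via fluorescence with mobility-shift product separation; inhibition fitted relative to DMSO.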

[10] = target: human Vascular Endothelial Growth Factor Receptor 2 (VEGFR2), KDR (gene 3791) (UniProt P35968); experiment: NVS_ENZ_hVEGFR2: NovaScreen (NVS) Enzymatic Assay for human Vascular Endothelial Growth Factor Receptor 2 (VEGFR2) (AID 2283230)
In short: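 Cell-free recombinant VEGFR2 kinase, fluorescent substrate with electrophoretic mobility-shift separation; read 1 h after dosing. Screened at 25 uM in duplicate, hits to concentration-response up to 50 uM; loss-of-signal versus DMSO.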

[11] = target: human Phosphodiesterase 5 (PDE5), PDE5A (gene 8654) (UniProt O76074); experiment: NVS_ENZ_hPDE5: NovaScreen (NVS) Enzymatic Assay for human Phosphodiesterase 5 (PDE5) (AID 2283194)
In short: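 Screening began in duplicate at 25 uM, with actives taken into concentration-response. Enzyme activity of recombinant PDE5 toward its substrate was measured at 1 h by fluorescence mobility-shift detection, relative to DMSO controls.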

[12] = target: guinea pig Opioid, Kappa 1 Receptor (OpiateK), OPRK1 (gene 100135587) (UniProt P41144); experiment: NVS_GPCR_gOpiateK: NovaScreen (NVS) G Protein-Coupled Receptor Assay for guinea pig Opioid, Kappa 1 Receptor (OpiateK) (AID 2283252);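 further: active means reduced radioligand binding relative to DMSO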
guinea pig Opioid, Kappa 1 Receptor (OpiateK), OPRK1 (gene 100135587), sequence (P41144 whole entry, looked up): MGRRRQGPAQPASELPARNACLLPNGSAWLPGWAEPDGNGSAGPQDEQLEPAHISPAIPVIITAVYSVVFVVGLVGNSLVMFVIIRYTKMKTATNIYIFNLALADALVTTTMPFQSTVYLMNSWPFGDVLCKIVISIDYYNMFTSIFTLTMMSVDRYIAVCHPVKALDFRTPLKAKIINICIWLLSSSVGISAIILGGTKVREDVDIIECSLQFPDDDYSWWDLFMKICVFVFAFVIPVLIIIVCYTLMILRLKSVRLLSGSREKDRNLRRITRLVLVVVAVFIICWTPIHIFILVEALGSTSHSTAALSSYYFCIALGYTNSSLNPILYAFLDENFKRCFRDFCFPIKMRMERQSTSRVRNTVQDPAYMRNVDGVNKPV
In short: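 Radioligand binding to kappa opioid receptor in guinea pig cerebellar membranes, read by filtration and scintillation at 2 h. Compounds first tested in duplicate at 25 uM, then actives in concentration series; signal loss fitted against DMSO.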

**Q.** Which AC50 [1] does the source give for `CCCCOC(=O)CCCCCCCC(=O)OCCCC` here?
**A.** 3.8 µM (active)

**Q.** How did the outcome [1] turn out when `C1CCCCC1` was run?
**A.** inactive

**Q.** `C=Cc1ccc(C)cc1` was tested. Which outcome [2] did it give?
**A.** inactive

**Q.** Which AC50 [3] does the source give for `CC1(C)C(=O)N(Cl)C(=O)N1Br` here?
**A.** 5.02 µM (active)

**Q.** For `CC(C)(C)CC(C)(C)c1ccc(OCCOCC[N+](C)(C)Cc2ccccc2)cc1`, which AC50 [4] is on record?
**A.** 0.791 µM (active)

**Q.** How did the AC50 [4] turn out when `COCCOC(=O)c1ccccc1C(=O)OCCOC` was run?
**A.** 18.6 µM (active)

**Q.** How did the outcome [5] turn out when `CS(=O)(=O)OCCCCOS(C)(=O)=O` was run?
**A.** inactive

**Q.** Which outcome [6] does the source give for `O=C1c2ccccc2C(=O)c2c(O)ccc(O)c21` here?
**A.** inactive

**Q.** How did the outcome [7] turn out when `CCOc1ccc(NC(=O)CC(C)=O)cc1` was run?
**A.** inactive

**Q.** `C=CC(=O)OCCCC` was tested. Which outcome [7] did it give?
**A.** inactive

**Q.** Which outcome [8] does the source give for `[O-]n1ccccc1=S.[O-]n1ccccc1=S.[Zn+2]` here?
**A.** inactive

**Q.** What about the outcome [9] of the same molecule?
**A.** inactive

**Q.** What about the outcome [10] of the same molecule?
**A.** inactive

**Q.** For `O=[N+]([O-])c1ccc(O)cc1C(F)(F)F`, which outcome [11] is on record?
**A.** inactive

**Q.** How did the outcome [9] turn out when `CCOC(=O)[C@@H](C)Oc1ccc(Oc2nc3ccc(Cl)cc3o2)cc1` was run?
**A.** inactive

**Q.** How did the outcome [6] turn out when `COC(=O)c1ccc([N+](=O)[O-])cc1` was run?
**A.** inactive

**Q.** Which outcome [12] does the source give for `CN(c1nccc(=O)[nH]1)C1CCN(c2nc3ccccc3n2Cc2ccc(F)cc2)CC1` here?
**A.** inactive

**Q.** `COc1ccc(CCN2CCC(Nc3nc4ccccc4n3Cc3ccc(F)cc3)CC2)cc1` was tested. Which outcome [12] did it give?
**A.** inactive

Source: PubChem BioAssay (EPA / NIEHS)
